Compound activity from PubChem BioAssay.
Six1-Eya2 blk: blocks human Six1 binding to Eya2; AlphaScreen GST-Six1/His-Eya2 binding, biochemical; active compounds read low; activity change, % (no concentration beside the values); 360,000 tested, 0.56% active; in the data active = activity change below about -65%; inconclusive = mostly about -30% to -63%; also: % is scaled to controls: 0 for no effect and ±100 for the full control effect
Target sequence (O00167 whole entry, looked up): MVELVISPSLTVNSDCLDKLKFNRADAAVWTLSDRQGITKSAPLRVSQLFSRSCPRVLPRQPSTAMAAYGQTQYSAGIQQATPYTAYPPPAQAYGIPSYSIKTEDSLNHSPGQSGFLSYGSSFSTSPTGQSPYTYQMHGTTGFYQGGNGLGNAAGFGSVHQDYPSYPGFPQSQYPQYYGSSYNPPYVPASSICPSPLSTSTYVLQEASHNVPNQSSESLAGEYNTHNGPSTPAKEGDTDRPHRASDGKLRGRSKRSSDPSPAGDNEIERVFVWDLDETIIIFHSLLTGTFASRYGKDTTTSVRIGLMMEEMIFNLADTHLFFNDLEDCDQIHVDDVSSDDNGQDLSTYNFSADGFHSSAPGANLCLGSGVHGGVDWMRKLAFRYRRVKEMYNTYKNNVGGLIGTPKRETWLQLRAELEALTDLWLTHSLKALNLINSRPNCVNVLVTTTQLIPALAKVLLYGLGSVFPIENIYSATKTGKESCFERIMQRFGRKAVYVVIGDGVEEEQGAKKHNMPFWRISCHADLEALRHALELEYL
Target sequence (Q15475 whole entry, looked up): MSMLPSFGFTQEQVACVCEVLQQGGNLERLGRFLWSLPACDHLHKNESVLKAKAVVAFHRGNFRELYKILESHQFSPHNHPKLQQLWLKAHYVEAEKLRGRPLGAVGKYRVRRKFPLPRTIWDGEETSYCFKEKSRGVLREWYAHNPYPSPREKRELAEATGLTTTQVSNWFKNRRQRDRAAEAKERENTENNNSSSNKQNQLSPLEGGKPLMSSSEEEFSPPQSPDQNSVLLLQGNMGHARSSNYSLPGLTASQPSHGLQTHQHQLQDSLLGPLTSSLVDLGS
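Compounds are tested against tagged Six1 and Eya2 proteins bridged by glutathione donor and nickel acceptor beads; after a one-hour incubation at 37 °C without light, AlphaScreen emission is recorded.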
G9a inh: G9a (human) methyltransferase inhibition; Q96KQ7; G9a H3K9 monomethylation, AlphaScreen, 2 h; Potency, µM (titrated, usually from 102 µM), inactives show at the top dose activity, negative = inhibition, most hits filed as inhibitors; 350,000 tested, 8.8% active; AID 504332; also: potency is read from the fitted curve at half-maximal effect; % is scaled to controls: 0 for no effect and ±100 for the full control effect; nearly all actives have a fitted effect of over 75% in size
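Readings reflect AlphaScreen signal from monomethyl-H3K9 antibody detection. HMT at 20 nM; substrate b-H3K9 500 nM; cofactor SAM 20 uM; 2 h RT reaction; compounds tested as titrations in qHTS with 15 min preincubation.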
JMJD2A Tudor: blocks the human JMJD2A Tudor domain | AlphaScreen JMJD2A-Tudor / H3K4me3 peptide binding | Potency, µM (titrated, usually from 114 µM), for inactives: at the top dose activity change, negative = inhibition, most hits filed as inhibitors | 390,000 tested, 4.4% active | AID 504339; also: potency is read from the fitted curve at half-maximal effect; % is scaled to controls: 0 for no effect and ±100 for the full control effect; nearly all actives have a fitted effect of over 50% in size
BAZ2B block: BAZ2B (human) inhibition | Potency, µM (top dose mostly 114 µM), for inactives: at the top dose activity change, negative = inhibition, most hits filed as inhibitors | Q9UIF8 | 360,000 tested, 4.4% active | AlphaScreen BAZ2B-H3K14Ac peptide displacement | AID 504333; also: potency is read from the fitted curve at half-maximal effect; % is scaled to controls: 0 for no effect and ±100 for the full control effect; nearly all actives have a fitted effect of over 60% in size
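AlphaScreen displacement: compounds (up to 110uM) incubated 30 min at room temperature with a preformed 50 nM BAZ2B/50 nM biotinylated H3K14Ac peptide complex in PBS pH 7.4 with Tween-20. Donor and acceptor beads at 10 ug/mL final added, 20 min light-protected before reading.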
CtBP-E1A inh: inhibitors of CtBP/E1A interaction. AlphaScreen GST-E1A/His-CtBP binding, 1536-well; active compounds read low. activity change, % (no concentration beside the values). 340,000 tested, 0.49% active; in the data active = activity change below about -65%; inconclusive = mostly about -30% to -63%; also: % is scaled to controls: 0 for no effect and ±100 for the full control effect
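Protein mix (5X: 125 nM each GST-E1A, His-CtBP) was incubated with pinned compound 2 h at 37 deg C in dark, in 50 mM Tris pH 8.0 buffer with 300 mM NaCl. Glutathione donor and nickel acceptor beads followed; AlphaScreen signal read after 1 h.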
HP1b binding inh: blocks HP1-beta chromodomain binding to methylated histone tails. P83916. AlphaScreen HP1-beta / biotin-H3K9me3 peptide binding. Potency, µM (doses to about 114 µM), inactives show at the highest dose activity change, negative = inhibition, most hits filed as inhibitors. 390,000 tested, 0.56% active. AID 540317; also: potency is read from the fitted curve at half-maximal effect; nearly all actives have a fitted effect of over 70% in size
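Compound inhibition of the preformed complex between 50 nM HP1-beta and 50 nM biotinylated H3K9me3 peptide was read by AlphaScreen. Buffer was PBS pH 7.4 with 0.01% Tween-20. Incubations ran 30 min at room temperature, with 10 ug/mL donor/acceptor beads.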
* = called active by the depositor; u = inconclusive; x = no result given; [ ] = remark or other dose. Rows were chosen to be rich in hits. Some 10% of all compounds tested hit in one or more screens of this group. Unless noted, calls follow the shape of the dose curve; as a rule, active = well fitted inhibition curve with a large enough effect; inconclusive = small, poorly fitted or top-dose-only effect; inactive = no such curve, though single readings can be large or run the other way.

SMILES | Six1-Eya2 blk | G9a inh | JMJD2A Tudor | BAZ2B block | CtBP-E1A inh | HP1b binding inh
Cc1ccc(NC(=O)CSc2n[nH]c(-c3ccccn3)n2)cc1 | -77.4* | 8.3%[59 µM] | 3.98µM* | 3.98µM* | -90.5* | 58.1%
CCC(=O)Nc1ccc(C(=O)CSc2nc3ccc(C)cc3[nH]2)cc1 | 12.3 | 28.2µM* | -6.8% | 2.5% | -2.9 | 9.2%
Cc1cc(C(=O)NNc2ccccc2F)no1 | 7.7 | 39.8µM* | -4.1% | -1.2% | 8.5 | 45.4%
CC(=O)/C(=N\Nc1ccc(Cl)cc1)Sc1nnc(-c2ccccc2)n1-c1ccccc1 | -1.3 | 6.31µM* | u | -4.0% | 10.1 | 29.0%
CC(C)CNC(=O)COC(=O)c1c2c(nc3ccccc13)CCC2 | 4.0 | u | -29.7% | 56.2µM* | -7.3 | 2.8%
COc1ccc(N2CCN(CC(=O)c3ccc(O)cc3O)CC2)cc1 | -15.9 | 70.8µM* | u | u | -10.5 | -18.6%[57 µM]
CC(=O)Nc1ccc2nc(-c3cccn3C)[nH]c2c1 | 0.1 | 11.8%[0.501 µM] | -29.5% | -25.7% | -18.0 | 6.5%
CCOC(=O)c1c(NC(=O)COc2cccc(C)c2C)sc2c1CCCCC2 | x | 11.2µM* | -11.4% | 1.6% | x | -10.6%
COc1ccc(C(=O)OCC(=O)Nc2ncc([N+](=O)[O-])s2)cc1OC | u | -15.0%[12.7 µM] | 39.8µM* | 50.1µM* | -15.2 | u
CCOC1(OCC)N=C(N)C2(C#N)C(c3ccc(NC(C)=O)cc3)C12C#N (stereo not drawn) | -1.2 | 50.1µM* | u | 79.4µM* | -20.2 | 11.7%
O=C(NCCCNC(=O)c1cnccn1)c1ccc(Cl)c(Cl)c1 | 1.6 | 9.6% | -1.1% | 1.8% | -19.8 | 1.4%
CCOC(=O)C1CCCN(C(=O)c2cccc(NC(=O)c3nsc4ccccc34)c2)C1 (stereo not drawn) | x | -41.2%[59 µM] | -14.9% | u | x | 25.4%[57 µM]
O=C(CCN1C(=O)/C(=C/c2ccccc2F)SC1=S)Nc1ccccn1 | -1.5 | 21.7% | -21.2% | u | -5.3 | -0.2%
Cn1c(=O)[nH]c2c(cnn2C)c1=O | -9.7 | x | -3.4% | x | 1.7 | 32.2%
CC(C)c1ccc(CN2CCC2(C)C(=O)Nc2cccc(Oc3ccccc3)c2)cc1 (stereo not drawn) | 14.0 | x | x | x | 7.8 | x
CN1CCc2cc3c(c4c2[C@H]1[C@H](O)c1ccccc1-4)OCO3 | -28.9 | 50.1µM* | -24.6% | -32.3% | u | 17.1%
C(=N\Nc1nncc2ccccc12)/c1ccccn1 | -74.5* | -5.9% | 79.4µM* | 25.1µM* | -95.5* | 11.4%
CCn1cc(C(=O)O)c(=O)c2cc(F)c(N3CCN(C(=O)Nc4ccccc4)CC3)cc21 | -6.7 | 39.8µM* | 22.4µM* | -6.7% | 3.7 | 16.1%
O=[N+]([O-])c1cc(F)cc(F)c1Nc1cc(F)cc(F)c1 | u | x | 44.7µM* | x | u | u
O=C(OCc1cccc([N+](=O)[O-])c1)c1ccc2ccccc2n1 | -7.6 | -47.0% | -16.5% | -4.7% | -1.2 | 9.8%
O=C(NCCCN1CCOCC1)c1cc(-c2ccco2)nc2ccccc12 | -22.9 | x | 50.1µM* | x | -1.9 | -6.2%
COc1ccc(CCNC(=O)c2ccc(-c3cccc([N+](=O)[O-])c3)o2)cc1OC | u | u | u | u | -13.7 | 4.4%
O=C(NCc1cccs1)C(Cc1ccccc1)n1cccc1 (stereo not drawn) | 15.9 | 44.7µM* | -25.4% | -37.1% | -5.5 | 9.3%
S=C(Nc1ccc(Br)cc1Cl)Nn1cnnc1 | -0.6 | u | -17.9% | u | -17.4 | -18.9%
Cc1ccccc1NS(=O)(=O)c1nnc(NC(=O)c2ccco2)s1 | x | u | u | -38.6% | x | u
SMILES | Six1-Eya2 blk | G9a inh | JMJD2A Tudor | BAZ2B block | CtBP-E1A inh | HP1b binding inh
Cc1cccc(N2CCN(C3(c4ccccc4)C(=O)c4ccccc4C3=O)CC2C)c1 (stereo not drawn) | x | 8.91µM* | u | 8.91µM* | x | u
Clc1ccc(OCCCn2ccnc2)c(Br)c1 | -2.1 | 3.55µM* | 5.62µM* | 31.6µM* | -0.7 | 15.8µM*
CCN1CCN(c2cc(C)c3cc(NC(=O)c4cccs4)ccc3n2)CC1 | -8.5 | 13.3%[12.7 µM] | -34.2% | -20.2% | -18.5 | -17.9%
COc1cc(S(=O)(=O)N2CCCN(C)CC2)ccc1NC(C)=O | 8.2 | -15.5% | -6.1% | -1.3% | -0.2 | 6.0%
Cc1cc(=O)n2c(C(=O)Nc3ccc(C(=O)OC(C)C)cc3)c(C(=O)Nc3ccccc3)sc2n1 | -0.1 | 44.7µM* | -18.5% | -20.8% | x | 62.0%
O=C(CSc1ncn[nH]1)NCCC(c1ccccc1)c1ccccc1 | -2.3 | x | -2.6% | -3.9% | 0.2 | 49.1%
CCN(c1ccc(OC)cc1)S(=O)(=O)c1nnc(NC(=O)COc2ccc(C)cc2)s1 | 0.8 | x | -12.1% | -10.2% | x | 31.3%
O=C(O)/C(=C\c1cccc(F)c1)c1ccc(S(=O)(=O)N2CCCCC2)s1 | -2.5 | 56.2µM* | u | u | -6.0 | 1.3%
CC(/C=C/c1ccccc1)=N/NC(=O)c1cc([N+](=O)[O-])cc([N+](=O)[O-])c1 | 12.7 | 19.2%[59 µM] | -17.1% | -25.9% | 8.0 | 20.5%
FC(F)(F)c1ccc2c(c1)n(Cc1ccccc1)c1[n+]2CCCCC1 | -10.5 | 28.2µM* | u | u | -1.0 | 9.2%
CCC(C(=O)Nc1nccs1)c1ccccc1 (stereo not drawn) | 3.2 | 15.8%[59 µM] | -17.9% | -5.9% | -1.4 | 54.9%
COc1cccc(C(=O)NC(=S)Nc2ccc(N3CCCC3)cc2)c1 | -67.7* | 8.91µM* | 39.8µM* | 12.6µM* | u | u
COCCOc1cc(NC(=O)CS(=O)CC(=O)N(C)C)c(Cl)cc1Cl (stereo not drawn) | 4.5 | 16.4% | -12.5% | 0.6% | 5.1 | 24.3%
Cc1c(N2C(=O)C(=O)/C(=C(/O)c3ccc(Cl)cc3)C2c2ccccc2)c(=O)n(-c2ccccc2)n1C (stereo not drawn) | -3.7 | -18.6%[59 µM] | u | -28.1% | -8.8 | 28.6%
Cc1ccc(OCC(=O)OCc2cc(=O)n3nc(-c4cccs4)sc3n2)cc1C | x | 4.0%[59 µM] | -13.0% | -16.2% | x | 34.1%
COc1ccccc1OCCC(=O)NCc1ccc2c(c1)OCO2 | 14.0 | -32.0% | 35.5µM* | -3.7% | 10.9 | -26.2%
O=[N+]([O-])c1ccc(O)c(/C=N/NC(=S)Nc2ccc(Cl)cc2Cl)c1 | -16.8 | x | 79.4µM* | 31.6µM* | -21.8 | -13.1%
COc1ccc(CCNc2nc(-c3ccc(NC(C)=O)cc3)cs2)cc1OC | -17.3 | u | -33.8% | u | -13.1 | -30.4%
CCN(CCO)Cc1cc(=O)oc2c(C)c(C)ccc12 | -10.7 | 50.1µM* | -14.9% | 4.6% | -2.8 | -1.2%
O=C(O)/C=C/C(=O)Nc1ccc2nccnc2c1 | 6.1 | 50.1µM* | -12.0%[57.1 µM] | -13.7% | 11.1 | 35.1%
CC[n+]1c(C)sc2c(C)cc(C)cc21 | 0.7 | -45.7%[59 µM] | -28.1% | -1.3% | 1.6 | 54.9%
COc1ccc(NS(=O)(=O)c2ccc3[nH]c4c(c3c2)CCCC4)cc1OC | x | 11.2µM* | 44.7µM* | u | x | u
Cc1ccccc1Nc1nnc(SCC(=O)c2ccc(O)cc2O)s1 | -4.7 | 8.91µM* | -33.6% | -33.8% | -4.5 | -7.2%
